The campaign covered roughly 4,100 compounds. About 1,600 (39%) were called active. Not shown: some 25% with an inconclusive outcome. The call rests on the fitted dose curve; in most records, active means well fitted inhibition curve with a large enough effect; inconclusive means small, poorly fitted or top-dose-only effect; inactive means no such curve, though single readings can be large or run the other way. Some of the results follow. Entries that show only a call come without a potency.
Assay: qHTS Validation assay for Inhibitors of Plasmodium falciparum Dd2 growth in vitro; further: nearly all actives have a fitted effect of over 70% in size
Details: P. falciparum Dd2 in RBCs, SYBR Green growth, 72 h; series mostly up to 28.7 µM
Text: Malaria, a parasitic disease spread to humans through the bite of a Plasmodium infected Anopheles mosquito, continues to be a global health burden affecting millions of people, with an estimated 228 million cases and 405,000 deaths in 2018. Concerns about safety and limitations of current antimalarial treatments strongly emphasize the need to develop new therapeutic options. The scarce number of chemotypes and validated drug targets with efficacy against the liver stage, have hindered development of new antimalarials. To address this, a chemoprophylactic drug discovery effort was conducted through a combined phenotypic high-throughput asexual blood stage and liver stage screen, providing a robust foundation to identify liver-stage active lead chemotypes. Compounds were initially screened against Plasmodium falciparum Dd2 strain parasites using a in vitro SYBRGreen-1 based 72 hr proliferation assay to identify novel chemotypes to advance to liver stage assays. NIH/NCATS Early Translation Branch Assay Submitter (PI): Anton Simeonov Ph.D.
[…] Assay Protocol: PROTOCOL TABLE (as described by Inglese et al., 2007) SEQUENCE No. (e.g., 1, 2, 3, etc.); PARAMETER (e.g., Cells, Incubation, Reagent, etc.); VALUE; DESCRIPTION SEQUENCE, Parameter, Description 1; Reagent; 3 uL complete malaria growth medium, 1536 TC treated Black clear bottom plate 2; Controls; 23 nL positive control artesunate (300 nM final) to column 1; Neutral control DMSO to columns 2-4 3; Compound; 23 nL of compounds in dose response concentration (29 uM to 0.5 nM final) 4; Reagent; 5 uL malaria infected red blood cells (2.5% hematocrit final, 0.3% parasitemia 5; Time; 72 hours at 37C (5% O2, 5% CO2, 90% N2; 95% Rh) 6; Reagent; 2 uL lysis buffer/SYBRGreen-1, 25 sec shake immediately following dispense 7; Time; ~16 hours at 37C (5% O2, 5% CO2, 90% N2; 95% Rh) 8; Detector; EnVision (PerkinElmer) bottom read at 485/14nm excitation and 535/25 nm emission NOTES (numbers refer to sequence above): 1; Complete Malaria Growth Media: 1X RPMI-1640 w/L-glutamine, 5.5g/L Albumax II, 367 uM Hypoxanthine, 25 mM HEPES, 0.25% Sodium Bicarbonate, 35 uM Gentamicin sulfate 2; Controls were added using the Kalypsis Pintool (Wako USA) equipped with 1536 pinhead 3; Compounds were added in a 7-point, titration with a high final concentration of 29 uM by Pintool from seven inter-plate titrations of library plates and two DMSO control plates at the beginning and end (see Yasgar et al., 2008). 4; Red blood cells infected with Plasmodium falciparum Dd2 parasites were used. 6; Lysis buffer: 20 mM Tris-HCl, 10 mM EDTA, 0.16% Saponin, 1.6% Triton-X, 10X SYBR Green. REFERENCE: Inglese J, Shamu CE, Guy RK. 2007. Reporting data from high-throughput screening of small-molecule libraries. Nat Chem Biol. doi:10.1038/nchembio0807-438 Yasgar A, Shinn P, Jadhav A, Auld D, Michael S, Zheng W, Austin CP, Inglese J, Simeonov A. 2008. Compound Management for Quantitative High-Throughput Screening. J Lab Autom 13:79-89. doi:10.1016/j.jala.2007.12.004
Potency means the concentration at half of the fitted maximal effect.

Row | Compound | Potency
1 | Cc1nonc1CC(=O)N1CCCC(CNS(=O)(=O)c2cccs2)C1 (stereo unspecified) | inactive
2 | O=c1[nH]c(C2CCCN(Cc3ccc(F)cc3)C2)nn1-c1ccc(Cl)cc1 (stereo unspecified) | inactive
3 | COc1ccc(-n2nc(C3CCCN(C(=O)Nc4ccccc4)C3)[nH]c2=O)cc1 (stereo unspecified) | inactive
4 | CCN(c1ccccc1)S(=O)(=O)c1c(-c2ccc(C)cc2)csc1C(=O)OC | inactive
5 | O=C(NCc1nc2ccccc2[nH]1)C1=C[C@@H](c2ccccc2)C[C@@H](OCc2ccc(CO)cc2)O1 | inactive
6 | O=C(Cc1ccccc1)NCC1CN(Cc2cccc(Cl)c2)CC12CN(c1ccccc1)C2 (stereo unspecified) | inactive
7 | COc1cccc(C(=O)N2CCc3nc(C4CC4)nc(-c4ccc(Cl)cc4)c3C2)c1 | inactive
8 | O=C(Nc1ccncc1)Nc1ccc(Cl)cc1 | 10.6 µM (active)
9 | COc1ccc(C(=O)Nc2cccc(-c3nnc4n3CCCC4)c2)cc1F | inactive
10 | CN(C)c1cccc(C(=O)N2CCC(c3n[nH]c(=O)n3-c3ccccc3)CC2)c1 | inactive
11 | CC1=C(C(=O)Nc2ccc(C)cc2C)C(c2ccc(Br)cc2)n2ncc(C(=O)Nc3cccc(C)c3)c2N1 (stereo unspecified) | 3.35 µM (active)
12 | COc1ccccc1NCc1cc(=O)oc2c(C)c(O)ccc12 | 5.96 µM (active)
13 | CCNc1ncnc2sc3c(c12)CCN(Cc1ccc[nH]1)C3 | inactive
14 | O=C(NCc1ccc(F)cc1)C1(CCO)CC12CCOCC2 (stereo unspecified) | inactive
15 | CN(C)CCCNc1cc(N2CCN(C3CCCCC3)CC2)c2noc3c2c1C(=O)c1ccccc1-3 | 1.33 µM (active)
16 | O=C(Cc1cccs1)NC1CCN(c2cc(C(F)(F)F)ncn2)CC1 | inactive
17 | COc1ccc(OCCn2cc(C(=O)c3ccco3)c3ccccc32)cc1 | 2.11 µM (active)
18 | Cc1ccc(C(=O)N2CCCn3cc(-c4cccc(C#N)c4)nc32)cc1 | inactive
19 | CCC(C)NC(=O)CSc1nc2cc3c(cc2c(=O)n1CCCC(=O)NCc1ccc2c(c1)OCO2)OCO3 (stereo unspecified) | inactive
20 | COC(CSc1nc(N)c2c3c(sc2n1)CN(C)CC3)OC | inactive
21 | CNC(=O)N1CCC(Cc2nncn2C(C)C)C1 (stereo unspecified) | inactive
22 | CCN1CCN(Cc2ccc(NC(=O)c3cc(NC(=O)c4cncc(-c5ccc(C#N)cc5)c4)cc(OC)c3)cc2C(F)(F)F)CC1 | 0.596 µM (active)
23 | O=C(COc1ccc2ccccc2c1)Nc1nccs1 | inactive

Row | Compound | Potency
24 | COCc1nc(-c2ccc(OC3CN(S(=O)(=O)c4ccccc4C)C3)cc2)no1 | inactive
25 | CC(=O)Nc1cc[n+](C(C)C(=O)c2ccc(Br)cc2)cc1 (stereo unspecified) | inactive
26 | COc1ccc(NC(=O)c2ccc(-c3nnc4ccc(NC(=O)C5CC5)cn34)cc2)cc1 | 2.66 µM (active)
27 | CC(C)(C)CN[C@H]1C[C@@H](Cc2cc(CN3CCOCC3)on2)C1(C)C | inactive
28 | COc1ccc(CNC(=O)N2CCCC(CN3CCCC3)CC2)cc1 (stereo unspecified) | inactive
29 | O=C([C@@H]1C[C@H](Oc2ccccc2)CN1C(=O)c1cc2ccccc2[nH]1)N1CCCC1 | inactive
30 | OC(COc1ccccc1CNCCc1ccccc1)CN1CCSCC1 (stereo unspecified) | 2.11 µM (active)
31 | COc1ccc(N(CC(=O)NCc2ccccc2)C(=O)CCC(=O)Nc2cc(C)ccn2)c(OC)c1 | 10.6 µM (active)
32 | O=C(NNc1ccnc2cc(Cl)ccc12)C1CCCCC1 | 7.5 µM (active)
33 | CCCc1ccc(C(=O)NC(=O)c2ccccc2O)cc1 | 1.06 µM (active)
34 | Cc1ccc(C)c(OCC(=O)Nc2cc(C(=O)O)cc(C(=O)O)c2)c1 | inactive
35 | O=C1[C@H]2CN(Cc3cc(F)ccc3F)C[C@H]2C(=O)N1Cc1ccc2c(c1)OCO2 | inactive
36 | O=C(COc1ccc(Cl)cc1)N1C[C@@H](CO)[C@H](c2ccccn2)C1 | inactive
37 | COc1ccc(-c2nn(-c3ccc(F)cc3)c(OC(C)=O)c2-c2ccc(NC(C)=O)cc2)cc1OC | 15 µM (active)
38 | Cc1nn(C)c(C)c1CCC(=O)N1CCC(Cc2noc(-c3ccc(F)cc3)n2)C1 (stereo unspecified) | inactive
39 | O=C(Nc1ccc(N2CCCCC2)c(Cl)c1)c1ncn[nH]1 | 4.73 µM (active)
40 | CC(C)CN(CCNC(=O)c1cc(-c2ccc(Cl)s2)nc2ccccc12)CC(C)C | 7.5 µM (active)
41 | CC(C)(C)n1[nH]c2c3c(ccc2c1=O)C(=O)c1ccccc1C3=O | 4.73 µM (active)
42 | Cc1c(O)c(CN2CCCCC2)cc2c1oc(=O)c1ccccc12 | 0.75 µM (active)
43 | COc1ccc(-c2nc(Cn3c(SCc4ccccc4F)nc4ccncc43)c(C)o2)cc1OC | 8.41 µM (active)
44 | CCN(CC)CCNC(=O)C1CCCN(S(=O)(=O)c2ccccc2)CCC(=O)NCC1 (stereo unspecified) | inactive
45 | Cc1nn2c(c1-c1ccccc1-c1ccccc1)N(Cc1ccc(O)cc1)CCC2 | 0.485 µM (active)
46 | O=C(NC1CCCN(c2cc(-c3ccccc3)[nH]n2)C1)c1cc(F)ccc1F (stereo unspecified) | inactive

Row | Compound | Potency
47 | CC(C)CCNC(=O)c1ccc2c(c1)CC(=O)N2Cc1ccccc1 | inactive
48 | CCOC(=O)c1ccc2c(c1)N(CC(=O)N(C)c1ccccc1)C(=O)c1ccccc1S2 | 10.6 µM (active)
49 | CCc1cccc(NC(c2nnc(-c3ccccc3)o2)c2ccc(F)cc2Cl)c1 (stereo unspecified) | 6.68 µM (active)
50 | CCCn1c(=N)c(C(=O)NC2CCCC2)cc2c(=O)n3cccc(C)c3nc21 | 5.96 µM (active)
51 | CN(C)C(=O)C1CN(C(=O)Nc2cccc(Br)c2)CC12CCOCC2 (stereo unspecified) | inactive
52 | CC(C)c1ccc(N2CC(C(=O)NCc3cncn3C3CC3)CC2=O)cc1 (stereo unspecified) | inactive
53 | O=C(Cn1cc(C(=O)c2ccncc2)c(=O)c2cc(F)ccc21)Nc1ccc(Cl)cc1 | inactive
54 | Cc1ccc(NC(=O)C2CCN(S(=O)(=O)c3ccc4[nH]c(=O)ccc4c3)CC2)cc1C | inactive
55 | COCCNC(=O)c1ccc(OC2CCN(C/C=C/c3ccc(F)cc3)CC2)c(Cl)c1 | 10.6 µM (active)
56 | COc1ccc(S(=O)(=O)N2CCN(C(=S)NCC3CCCO3)CC2)cc1OC (stereo unspecified) | 6.68 µM (active)
57 | O=C(Nc1ccc(C2=NCCN2)cc1)c1ccc(C(=O)Nc2ccc(C3=NCCN3)cc2)c([N+](=O)[O-])c1 | 0.237 µM (active)
58 | CN(C)[C@H]1CCCCN(C(=O)CCc2ccc(-c3ccc(Cl)cc3)[nH]2)C1 | inactive
59 | Cc1cc(C)n2nc(C(=O)N3CCN4C(=O)CN(C)C(=O)C4C3)cc2n1 (stereo unspecified) | inactive
60 | Cc1cc(C)c(CNC(=O)c2cc(-c3cccnc3)cc3c2OCCN3C(C)C)c(=O)[nH]1 | 19.3 µM (active)
61 | O=C(CC[C@@H]1CNC(=O)[C@@H]2C[C@H](NC(=O)Nc3cccc(Cl)c3)CN12)NCc1cccnc1 | inactive
62 | COc1ccccc1CC(=O)N1CCC(n2cc(-c3nc(C)no3)nn2)CC1 | inactive
63 | COc1ccc(N=C2NC(=O)/C(=C\c3ccco3)S2)cc1 | inactive
64 | Oc1ccccc1C1=NN(c2ccccc2)C(c2ccccc2)C1 (stereo unspecified) | 7.5 µM (active)
65 | Cc1ccc(O)c([C@H](CCN(C(C)C)C(C)C)c2ccccc2)c1 | 4.22 µM (active)
66 | O=C1NC2(CCN(C(=O)c3ccc(C(F)(F)F)cc3)CC2)COc2ccccc21 | 8.41 µM (active)
67 | CCOc1ccc(C(=O)Nc2cccc(-c3nnc4n3CCCC4)c2)cc1 | inactive
68 | COc1nccnc1NC1CCN(C(=O)Cc2ccccc2)CC1 | inactive
69 | Nc1nc(-c2ccccn2)nc(N)c1Cc1ccc(Cl)cc1Cl | 7.5 µM (active)

Row | Compound | Potency
70 | O=c1c(-c2ccccc2)n[nH]c2ccccc12 | inactive
71 | O=C(c1cc2c(s1)CCCC2)N1CCc2c(nc3cc[nH]n3c2=O)C1 | inactive
72 | CC1=C[C@@H](CNC(=O)COc2ccccc2)[C@H](C(C)C)C[C@H]1Cc1nnc(-c2cncn2C)o1 | 13.3 µM (active)
73 | COc1ccc(C(=O)Nc2ccc([C@H]3OCC(=O)N(C(C)C)[C@@H]3CO)cc2)cc1 | inactive
74 | CCN1Cc2nc(OC)c(CNC(=O)C(C)n3cc(C)cn3)cc2C1=O (stereo unspecified) | inactive
75 | COc1cc(Cc2cnc(N)nc2N)cc(OC)c1OC | inactive
76 | CCC(=O)N1CCc2cc(Br)cc(S(=O)(=O)C3(C(=O)OC)CC3)c21 | 3.76 µM (active)
77 | COc1ccc(C)cc1NCc1cc(=O)oc2cc(-c3ccccc3)c(O)cc12 | 5.31 µM (active)
78 | COc1cccc(Nc2ccc3c(n2)C(C)(C(=O)NC2CCC2)CN(C)C3)c1 (stereo unspecified) | 15.3 µM (active)
79 | CC(C)Cc1nc2nccc(-c3cccs3)n2n1 | inactive
80 | Cc1ccc(C)c(CN2C(=O)c3ccccc3S(=O)(=O)c3ccc(C(=O)NCCc4ccc(Cl)cc4)cc32)c1 | 7.5 µM (active)
81 | O=C(Nc1ccc([N+](=O)[O-])cc1)Nc1ccc(OC(F)F)c(Cl)c1 | 2.66 µM (active)
82 | CCOc1ccc(C2Cn3nnc(-c4nc(-c5ccsc5)no4)c3CO2)cc1 (stereo unspecified) | inactive
83 | CC1=NS(=O)(=O)N(Cc2ccc(F)c(F)c2)C=C1C(=O)O | inactive
84 | COc1ccc(C(=O)/C=C/Nc2cc(C)ccn2)cc1 | inactive
85 | Cc1ccc(CN2CCOC[C@H]2c2ncc(C(C)(C)C)[nH]2)cc1 | 13.7 µM (active)
86 | O=C(CN1CCN(C(=O)c2ccco2)CC1)Nc1cc(C(F)(F)F)ccc1Cl | 7.5 µM (active)
87 | CC1=C[C@@H](CNC2CC2)[C@H](C(C)C)C[C@H]1Cc1nnc(-c2ccc(C)cc2)o1 | 17.2 µM (active)
88 | COC(=O)[C@@H]1Cc2ncn(C(C)C)c2CN1S(=O)(=O)c1cccc(C(F)(F)F)c1 | inactive
89 | Cc1ccc(C(=O)NCc2nnc3c(-c4nc(C(C)C)no4)cccn23)cc1 | inactive
90 | CCN1CCN(c2cc(C)c3cc(NC(=O)c4cccc(Cl)c4)ccc3n2)CC1 | 4.73 µM (active)
91 | COc1ccc(-n2nc(C(=O)NCC(=O)N3CCN(c4ccccc4OC)CC3)c3ccccc3c2=O)c(OC)c1 | 2.11 µM (active)
